Screening data as filed in PubChem.
An excerpt weighted towards active compounds, which were near 19% of everything screened.
TDP1 cell noCPT = qHTS for Inhibitors of human tyrosyl-DNA phosphodiesterase 1 (TDP1): qHTS in cells in absence of CPT | DT40 Tdp1-/- hTDP1 cells, no CPT, ATP luminescence, 48 h | Potency, µM (doses to about 46.2 µM), inactives show top-dose activity change, negative = growth inhibition, most hits filed as inhibitors | hit rate 15% among 420,000 | AID 686978, 2013; further: potency means the concentration at half of the fitted maximal effect; nearly all actives have a fitted effect of over 55% in size
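Growth of hTDP1-complemented DT40 Tdp1-knockout cells is measured by ATP luminescence after at least 48 hr compound exposure at 37 °C, with DMSO substituting for the 20 nM CPT used in the parallel screen.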
IL-1B inflam inh = inhibitors of inflammasome signaling (IL-1 beta secretion); THP-1 LPS/ATP IL-1B secretion, AlphaLISA, 16 h; stronger effect = lower value; activity change, % at 57.5 µM; hit rate 4.7% among 360,000; AID 743279; in the data active means activity change below about -50%; inconclusive means mostly about -30% to -49%
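Secreted IL-1B measured by AlphaLISA bead assay after 16 h compound exposure of THP-1 cells; compounds (final up to 57.5 uM) added 1 h before LPS (250 ng/mL) and ATP (1.25 mM) stimulation; lower signal means less secretion.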
ELG1 DNA repair = inhibitors of ELG1-dependent DNA repair in HEK293T cells. HEK293T ELG1-luciferase reporter, luminescence, 16 h; DNA damage induced by 5-fluorouridine. Potency, µM (titrated, usually from 46.1 µM), for the others: top-dose activity change, negative = inhibition, actives largely listed as inhibitors. hit rate 2.3% among 330,000. AID 504467; further: potency means the concentration at half of the fitted maximal effect; nearly all actives have a fitted effect of over 55% in size
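Reporter activity after DNA damage by 5-fluorouridine is monitored. Compound-treated cells incubate 16 hr at 37 °C, then ONE-Glo is added for 30 min before luminescence reading.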
HT1080-NT tox = kills 2HG-producing HT-1080-NT fibrosarcoma cells | Potency, µM (doses to about 46.1 µM), for inactives: at the highest dose activity, negative = less viability, most hits filed as cytotoxic | HT-1080-NT fibrosarcoma viability, CellTiter-Glo ATP luminescence, 48 h | hit rate 1.6% among 360,000 | AID 686970;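 further: NT is the 2HG producing partner of a matched IDH1 knockdown line; potency means the concentration at half of the fitted maximal effect; 0% = DMSO-treated cells and -100% = media-only wells without cells; nearly all actives have a fitted effect of over 55% in size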
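A 48-hour cytotoxicity screen used HT-1080-NT cells plated 2 hours before compound delivery. ATP-based CellTiter-Glo luminescence measured viability, normalized to DMSO and no-cell controls.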
HT1080 IDH1KD tx = HT-1080 IDH1 knockdown cell toxicity (counter line); HT-1080 IDH1 knockdown viability, ATP luminescence, 48 h; Potency, µM (series often up to 46.1 µM), for inactives: at the top dose activity, negative = toxicity, hits mostly cytotoxic; hit rate 2% among 360,000;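 further: potency means the concentration at half of the fitted maximal effect; 0% = DMSO wells and -100% = cell-free medium wells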
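Using the IDH1-knockdown HT-1080 line run in the same batch and compound series as the NT line, viability after 48 h at 37 °C was determined by CellTiter-Glo luminescence and expressed as % activity.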
TDP1 cell CPT = growth inhibition of DT40 Tdp1-/-;hTDP1 cells with camptothecin (screen for TDP1 inhibitors); Potency, µM (titrated, usually from 46.2 µM), for inactives: top-dose activity change, negative = growth inhibition, hits mostly inhibitors; chicken DT40 Tdp1-/-;hTDP1 cells + 20 nM CPT, ATP luminescence, 48 h; hit rate 12% among 420,000; AID 686979; further: potency means the concentration at half of the fitted maximal effect; nearly all actives have a fitted effect of over 55% in size
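Cell growth measured by CellTiter-Glo luminescence after a minimum 48 h, 37 C compound exposure with 20 nM CPT in Tdp1-knockout DT40 cells stably expressing hTDP1, seeded 400/well; qHTS titration format.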
The depositor's hits bear a star; ? = inconclusive; . = no result given. Unless noted, the call rests on the fitted dose curve; in most records, active means well fitted curve in the direction sought with a large enough effect; inconclusive means small, poorly fitted or top-dose-only effect, or another doubt; inactive means no such curve, though single readings can be large; an effect the other way counts as inactive or inconclusive. Unless noted, on the % scale 0 is the no-effect control and ±100 the full control effect.

SMILES | TDP1 cell noCPT | IL-1B inflam inh | ELG1 DNA repair | HT1080-NT tox | HT1080 IDH1KD tx | TDP1 cell CPT
Cc1ccc(NC(=S)NC(=O)C2CCCC2)c(Br)c1 | ? | 23 | ? | -15% | 2% | -25%
CN(Cc1ccccc1)C(=O)c1[nH]cnc1C(=O)Nc1cccc(Cl)c1 | ? | -13 | ? | 2% | -1% | ?
CC1CCCN(c2c(S(=O)(=O)c3ccccc3)cnc3ccc(Cl)cc23)C1 (stereo unspecified) | -11% | . | . | . | . | -29%
COc1ccc(OC)c(-c2cc(C(=O)N/N=C(\C)c3cccnc3)c3ccccc3n2)c1 | ? | ? | ? | -19% | -11% | 15µM*
Cc1c(CC(=O)NCCC(C)C)c(=O)oc2cc3c(cc12)CCC(C)(C)O3 | 21µM* | -10 | 12% | 11% | 11% | -13%
COc1ccc(-c2nc(NC(=O)C3CCN(c4nc5ccccc5o4)CC3)sc2C)cc1 | ? | -27 | 12µM* | ? | ? | 16µM*
COc1ccccc1C(=O)Nc1c2c(nn1-c1cccc(C)c1C)CS(=O)(=O)C2 | -20% | 10 | -21% | -1% | ? | ?
O=C(Nc1ccccc1)N1CCC2(CC1)CCN(C(=O)c1ccco1)CC2 | ? | . | . | . | . | -22%
COCCC1CCCCN1C(=O)c1cc(COc2ccc(C)nc2)on1 (stereo unspecified) | 23µM* | ? | ? | 21µM* | -10% | 21µM*
Cc1noc(C)c1C(=O)N1CCCC(C)(C(=O)NS(=O)(=O)C2CC2)C1 (stereo unspecified) | ? | 25 | . | 0% | 23% | -30%
CCOC(=O)N1CCN(C(=O)COC(=O)C2CCN(S(=O)(=O)c3ccc(C)c(C)c3)CC2)CC1 | 9% | 19 | 10% | 10% | 2% | 5%
NC(=O)COC(=O)c1c2c(nc3ccccc13)CCCCC2 | 0% | -11 | -15% | 0% | -3% | -5%
COc1ccc2c(c1)c1ccc3c(c1n2C)C(=O)C=CC3=O | 0.52µM* | -6 | -10% | -2% | -5% | 0.73µM*
CN(C)c1ccc(NC(=O)c2cccc([N+](=O)[O-])c2)c2ccccc12 | ? | -8 | ? | -5% | -2% | -18%
CCCOC(=O)c1ccccc1O | -24% | . | . | . | . | -9%
Cc1c(C(=O)NCc2ccccc2C(F)(F)F)sc(=O)n1Cc1ccc(F)cc1 | ? | -18 | . | -21% | -16% | 21µM*
CC(C)(C)OC(=O)C[C@H]1C/C=C\C[C@@H](CC(=O)N(CCO)Cc2ccccc2)C(=O)N[C@H](Cc2c[nH]c3ccccc23)COC1=O | 18µM* | -22 | 21µM* | 0% | -7% | ?
COc1ccc(S(=O)(=O)n2nc(-c3ccc(Cl)cc3)cc2N)cc1 | ? | -11 | ? | 18µM* | 18µM* | ?
O=C1C=C(OCCF)CC(c2cccc([N+](=O)[O-])c2)O1 (stereo unspecified) | 23% | 6 | . | 1% | -3% | 32%
COc1ccc(NC(=O)Nc2nnc(N3CCCCC3C)s2)cc1OC (stereo unspecified) | -20% | 4 | -1% | 20% | -2% | 5%
CCN(c1cc(C)cc(C)c1)S(=O)(=O)c1nnc(NC(=O)c2cccc(F)c2)s1 | 13µM* | . | . | . | . | 12µM*
COC(=O)Cc1ccc(OC2(C)CCN(Cc3ccc(-c4ccccn4)cc3)C2)cc1 (stereo unspecified) | ? | -7 | . | ? | -23% | ?
COc1ccc(-c2oc(NC(=O)CCl)c(C#N)c2-c2ccc(OC)cc2)cc1 | 5.2µM* | -93* | ? | ? | ? | 6.5µM*
